Test results published in PubChem BioAssay (Tox21).
“And” between values parts separate entries of the source, which are not always exact repeats. Equal entries are not always repeated. Records with an inconclusive call do not appear. Entries that show only a call come without a potency. The source holds several records for some structures; these can differ, active in one and inactive in another. The source made the active and inactive calls. Unless noted, calls follow the shape of the dose curve; as a rule, active = well fitted curve in the direction sought with a large enough effect in the repeat runs; inconclusive = weak or mixed curves; inactive = no such curve, though single readings can be large; an effect the other way counts as inactive or inconclusive.

Columns and labels:
[1] = qHTS assay to identify small molecule antagonists of the vitamin D receptor (VDR) signaling pathway - cell viability counter screen (AID 743225); also: nearly all actives have a fitted effect of over 50% in size; also: potency is read from the fitted curve at half-maximal effect
Procedure, shortened: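 Compounds were pinned onto VDR-bla HEK 293T cells together with 1-alpha,25-dihydroxyvitamin D3 at 3 nM final. After 16 h at 37C and 5% CO2 plus the reporter readout, cell viability was measured by CellTiter-Glo luminescence (30 min, room temperature).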

[2] = qHTS assay to identify small molecule agonists of the NFkB signaling pathway (AID 1159509; active = well fitted curve in the direction sought with a large enough effect in the signal ratio in the repeat runs, not every such curve was filed as active; the % refers to the signal ratio; also: series mostly up to about 61 µM)
Procedure, shortened: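 NFkB-bla ME-180 cells with a beta-lactamase reporter under an NF-kB response element were plated overnight, treated with compounds in DMSO for 5 hr at 37 C, then loaded with FRET substrate for 1.5 hr at room temperature.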

[3] = qHTS assay to identify small molecule agonists of the NFkB signaling pathway - cell viability counter screen (AID 1159515; calls by dose curve; also: series mostly up to about 61 µM; nearly all actives have a fitted effect of over 55% in size)
Procedure, shortened: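 Luminescence from CellTiter-Glo (30 min, room temperature) gives viability, measured in the same wells as the beta-lactamase reporter read. Cells were NFkB-bla ME-180, 2,000 per well, treated 5 hr with compounds.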

[4] = qHTS assay to identify small molecule agonists of the endoplasmic reticulum stress response signaling pathway (AID 1159516; active = well fitted activation curve with a large enough effect in the signal ratio in the repeat runs, not every such curve was filed as active; the % refers to the signal ratio)
Procedure, shortened: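 Read-out is beta-lactamase cleavage of a FRET substrate (405 nm excitation; 460 and 530 nm emissions) in ESRE-bla HeLa cells after a 5 hr compound exposure at 37 C. Substrate incubation ran 2 hr at room temperature.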

[5] = qHTS assay to identify small molecule antagonists of the retinoid-related orphan receptor gamma (ROR-gamma) signaling pathway - cell viability counter screen (AID 1159520); also: nearly all actives have a fitted effect of over 50% in size; also: potency is read from the fitted curve at half-maximal effect
Procedure, shortened: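 Cytotoxicity was read from cellular ATP (CellTiter-Glo luminescence) after 16 hr at 37 C with 1 uM doxycycline induction. The inducer was added 2 hr after compound transfer to Tet-on ROR gamma CHO cells.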

[6] = target: Nuclear receptor ROR-gamma (Homo sapiens) (UniProt P51449); experiment: qHTS assay to identify small molecule antagonists of the retinoid-related orphan receptor gamma (ROR-gamma) signaling pathway (AID 1159521;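 also: CHO cells with doxycycline inducible ROR-gamma driving an RORE luciferase reporter; top concentration of the series differs between compounds; nearly all actives have a fitted effect of over 50% in size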)
Procedure, shortened: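 Test compounds were applied to Tet-on RORγ CHO cells 2 h ahead of doxycycline hyclate (1 uM final). Luciferase reporter activity was quantified by luminescence after 16 h at 37 C and 5% CO2.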

[7] = qHTS assay to identify small molecule agonists of the AP-1 signaling pathway - cell viability counter screen (AID 1159525; calls by dose curve; also: nearly all actives have a fitted effect of over 55% in size; also: potency is read from the fitted curve at half-maximal effect)
Procedure, shortened: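 Luminescent ATP readout (Cell Titer Glo, 30 min RT), normalised to DMSO and tetra n-octyl ammonium bromide controls. Cells were ME-180 AP-1-bla in 0.5% dialyzed FBS Opti-MEM, with a 5 h, 37 °C compound exposure.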

[8] = qHTS assay to identify small molecule agonists of the AP-1 signaling pathway (AID 1159526; calls by dose curve)
[9] = target: Retinoic acid receptor RXR-alpha (Homo sapiens) (UniProt P19793); experiment: qHTS assay to identify small molecule agonists of the RXR signaling pathway (AID 1159527; calls by dose curve; also: nearly all actives have a fitted effect of over 35% in size; also: potency is read from the fitted curve at half-maximal effect)
Procedure, shortened: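 Using 9-cis retinoic acid as the reference agonist, chemicals were tested in HEK 293T cells […] for 16 hr; substrate loading lasted 2 hr at room temperature.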

[10] = qHTS assay to identify small molecule agonists of the RXR signaling pathway - cell viability counter screen (AID 1159529); also: nearly all actives have a fitted effect of over 50% in size; also: potency is read from the fitted curve at half-maximal effect
Procedure, shortened: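 Compounds dissolved in DMSO were pinned onto HEK 293T cells carrying a beta-lactamase reporter under RXR-alpha control and incubated 16 hr. Cytotoxicity was then quantified by CellTiter-Glo luminescence.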

[11] = qHTS assay to identify small molecule antagonists of the retinoid acid receptor (RAR) signaling pathway - cell viability counter screen (AID 1159551); also: nearly all actives have a fitted effect of over 35% in size; also: potency is read from the fitted curve at half-maximal effect
Procedure, shortened: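 Luminescent ATP quantitation (CellTiter-Glo) gave cell viability in C3RL4 cells exposed to test chemicals for 6 h at 37 C alongside 1 uM final retinol.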

[12] = qHTS assay to identify small molecule antagonists of the retinoic acid receptor (RAR) signaling pathway (AID 1159552; also: nearly all actives have a fitted effect of over 50% in size; also: potency is read from the fitted curve at half-maximal effect)
Procedure, shortened: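 Test chemicals and DMSO controls were pin-transferred onto C3RL4 cells a day after seeding; retinol (1 uM final) followed at once. Luminescent reporter output was quantified after 6 hr of co-incubation and 30 min with detection reagent.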

[13] = qHTS assay to identify small molecule agonists of the retinoic acid receptor (RAR) signaling pathway (AID 1159553)
Procedure, shortened: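 Luminescence from a RARE-driven luciferase reporter in C3RL4 cells served as the read-out, measured after 30 min with detection reagent at room temperature. Compounds in DMSO were applied for 6 hr at 37 C following overnight seeding.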

[14] = qHTS assay to identify small molecule agonists of the endoplasmic reticulum stress response signaling pathway - cell viability counter screen (AID 1159517; calls by dose curve; also: nearly all actives have a fitted effect of over 50% in size; also: potency is read from the fitted curve at half-maximal effect)
Procedure, shortened: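 Cells, HeLa ESRE-bla; density, 1,500/well; dosing, 5 hr at 37 C, 5% CO2; readout, CellTiter-Glo luminescence after 30 min RT.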

[15] = qHTS assay to identify small molecule antagonists of the estrogen related receptor (ERR) signaling pathway - cell viability counter screen (AID 1224818);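 also: series mostly up to about 46 µM; viability measured after 17.5 h of compound exposure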
Procedure, shortened: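 Multiplexed counter screen to separate cytotoxic compounds from true ERR modulators. ERR cells received DMSO-dissolved compounds after a 6 h pre-incubation, were exposed 17.5 h at 37 C, then assayed with CellTiter-Fluor fluorescence.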

[16] = qHTS assay to identify small molecule antagonists of the estrogen related receptor (ERR) signaling pathway (AID 1224819)
Procedure, shortened: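 Seed ERR cells 2,000/well; rest 6 h at 37 C/5% CO2; pin compounds in DMSO; incubate 18 h at 37 C; add One-Glo; wait 30 min at room temperature; measure luminescence.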

[17] = qHTS assay to identify small molecule agonists of the estrogen related receptor (ERR) signaling pathway (AID 1224820)
Procedure, shortened: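 ERR reporter cells (NTP line) plated 2,000/well, incubated 6 h at 37 C/5% CO2, then pinned with compounds in DMSO and held 18 h at 37 C. One-Glo added; luminescence read after 30 min at room temperature.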

[18] = tested on: estrogen-related receptor alpha (ERRalpha) with PGC-1alpha coactivator, human; experiment: qHTS assay to identify small molecule antagonists of the estrogen related receptor signaling pathway with the pleiotropic PPARgamma coactivator (PGC) (AID 1224821; calls by dose curve)
Procedure, shortened: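 Cells engineered for PGC/ERR signalling (line from NTP) were plated 6 h at 37 C/5% CO2, then exposed to DMSO-dissolved compound for 18 h at 37 C. Luciferase activity was read by One-Glo luminescence after 30 min at room temperature.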

[19] = qHTS assay to identify small molecule antagonists of the estrogen related receptor signaling pathway with the pleiotropic PPARgamma coactivator (PGC) cell viability counter screen (AID 1224822;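 also: series mostly up to about 46 µM; viability read after 17.5 h compound exposure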)
Procedure, shortened: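 Cells: PGC/ERR, 2,000/well, 1536-well format. Pre-incubation 6 h, 37 C/5% CO2. Compound exposure 17.5 h, 37 C. Detection: CellTiter-Fluor, 30 min, fluorescence.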

[20] = qHTS assay to identify small molecule agonists of the estrogen related receptor signaling pathway with the pleiotropic PPARgamma coactivator (PGC) (AID 1224823)
Procedure, shortened: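 PGC/ERR reporter cells were seeded, rested 6 h at 37 C/5% CO2, then exposed to compounds in DMSO by pin transfer for 18 h at 37 C. Luciferase activity was read as luminescence after One-Glo reagent and 30 min at room temperature.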

Chain of Retinoic acid receptor RXR-alpha (Homo sapiens) (P19793 whole entry, looked up): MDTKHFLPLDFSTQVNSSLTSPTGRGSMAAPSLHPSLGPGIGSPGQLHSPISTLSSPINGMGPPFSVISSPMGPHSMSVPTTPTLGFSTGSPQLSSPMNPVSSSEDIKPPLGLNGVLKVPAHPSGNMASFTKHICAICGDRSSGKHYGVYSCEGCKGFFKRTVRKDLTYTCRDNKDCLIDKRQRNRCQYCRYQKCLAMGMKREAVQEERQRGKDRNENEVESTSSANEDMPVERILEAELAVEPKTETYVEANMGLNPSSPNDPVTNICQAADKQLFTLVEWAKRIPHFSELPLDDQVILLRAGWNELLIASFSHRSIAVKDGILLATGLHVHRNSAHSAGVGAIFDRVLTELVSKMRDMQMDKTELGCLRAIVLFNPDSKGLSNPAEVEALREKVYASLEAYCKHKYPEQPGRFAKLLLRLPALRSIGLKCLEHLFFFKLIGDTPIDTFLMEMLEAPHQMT

Row | SMILES | Potency [1] | outcome [2] | outcome [3] | outcome [4] | Potency [5] | Potency [6] | Potency [7] | outcome [8] | Potency [9] | Potency [10] | Potency [11] | Potency [12] | Potency [13] | Potency [14] | outcome [15] | outcome [16] | outcome [17] | outcome [18] | outcome [19] | outcome [20]
1 | CCN[C@@H](C)Cc1cccc(C(F)(F)F)c1 | inactive | inactive | inactive | inactive | inactive | inactive | inactive | inactive | inactive | inactive | inactive | inactive | inactive |  |  |  |  |  |  | 
2 | Cc1ccc(Cl)c(O)c1 | inactive | inactive | inactive | inactive | inactive |  | inactive | inactive | inactive | inactive | inactive | inactive |  | inactive |  |  |  |  |  | 
3 | O=C1C2CC=CCC2C(=O)N1SC(Cl)(Cl)Cl (stereo unspecified) | inactive and 21.5 µM (active) | inactive | inactive | inactive | inactive and 1.9 µM (active) |  | inactive and 48.2 µM (active) |  | inactive | inactive and 24.1 µM (active) | inactive and 26.9 µM (active) | inactive and 5.36 µM (active) | inactive | inactive |  |  |  |  |  | 
4 | CCOC(=O)CCl |  | inactive | inactive | inactive | inactive | inactive | inactive | inactive | inactive | inactive | inactive | inactive | inactive |  |  |  |  |  |  | 
5 | O=c1[nH]oc2c1CCNC2 | inactive | inactive | inactive | inactive | inactive | inactive | inactive | inactive | inactive | inactive | inactive | inactive | inactive |  | inactive | inactive | inactive | inactive | inactive | inactive
6 | O=[N+]([O-])c1cccc(CCl)c1 |  | inactive | inactive | inactive | inactive | inactive | inactive | inactive | inactive | inactive | inactive | inactive | inactive |  |  |  |  |  |  | 
7 | C=C(C)[C@H]1CN[C@H](C(=O)O)[C@H]1CC(=O)O | inactive | inactive | inactive | inactive | inactive |  | inactive | inactive | inactive | inactive | inactive | inactive |  | inactive | inactive |  |  |  | inactive | 
8 | NC1(c2ccccc2)CCCCC1 | inactive | inactive | inactive | inactive | inactive |  | inactive | inactive | inactive | inactive | inactive | inactive | inactive | inactive |  |  |  |  |  | 
9 | OCC(Cl)CCl (stereo unspecified) | inactive | inactive | inactive | inactive | inactive |  | inactive | inactive | inactive | inactive | inactive | inactive | inactive | inactive |  |  |  |  |  | 
10 | c1cncc([C@@H]2CCCCN2)c1 | inactive | inactive | inactive | inactive | inactive |  | inactive | inactive | inactive | inactive | inactive | inactive |  | inactive |  |  |  |  |  | 
11 | N[C@@H]1C[C@H]1c1ccccc1 | inactive | inactive | inactive | inactive | inactive |  | inactive | inactive | inactive | inactive | inactive | inactive |  | inactive |  |  |  |  |  | 
12 | N[C@@H](Cc1ccc(Oc2cc(I)c(O)c(I)c2)c(I)c1)C(=O)O | inactive | inactive | inactive | inactive | inactive |  | inactive | inactive | inactive | inactive | inactive | inactive | inactive | inactive |  |  |  |  |  | 
13 | COc1ccccc1OC | inactive | inactive | inactive | inactive | inactive |  | inactive | inactive | inactive | inactive | inactive | inactive | inactive | inactive |  |  |  |  |  | 
14 | CCN(CCO)CCO | inactive | inactive | inactive | inactive | inactive |  | inactive | inactive | inactive | inactive | inactive | inactive | inactive | inactive |  |  |  |  |  | 
15 | CCOC(=O)NC(C)(C)Cc1ccc(Cl)cc1 | inactive | inactive | inactive | inactive | inactive |  | inactive | inactive | inactive | inactive | inactive | inactive |  | inactive |  |  |  |  |  | 
16 | CCc1ccc(C2CCNCC2)cc1 | inactive | inactive | inactive | inactive | inactive |  | inactive | inactive | inactive | inactive | inactive | inactive | inactive | inactive |  |  |  |  |  | 
17 | ClC1=C(Cl)C2(Cl)C(CBr)CC1(Cl)C2(Cl)Cl (stereo unspecified) | inactive | inactive | inactive | inactive | inactive | inactive | inactive |  | inactive | inactive | inactive | 54.5 µM (active) and inactive |  | 54.9 µM (active) and inactive |  |  |  |  |  | 
18 | CNC(=O)Oc1ccccc1C(C)C | inactive | inactive | inactive | inactive | inactive |  | inactive | inactive | 49 µM (active) | inactive | inactive | inactive | inactive | inactive |  |  |  |  |  | 
19 | CCC1(CC)C(=O)C=CNC1=O | inactive | inactive | inactive | inactive | inactive |  | inactive | inactive | inactive | inactive | inactive | inactive | inactive | inactive |  |  |  |  |  | 
20 | CCOC(=O)C(SP(=S)(OC)OC)c1ccccc1 (stereo unspecified) | inactive | inactive | inactive | inactive | inactive |  | inactive | inactive | inactive | inactive | inactive | inactive |  | inactive |  |  |  |  |  | 
21 | CCN(CC)C1CCCCC1 | inactive | inactive | inactive | inactive | inactive |  | inactive | inactive | inactive | inactive | inactive | inactive | inactive | inactive |  |  |  |  |  | 
